FAS-TE inh = inhibitors of human fatty acid synthase thioesterase domain | 360,000 tested, 0.67% active | recombinant FAS-TE, OMFH fluorogenic substrate, fluorescence endpoint | inhibition, % at 15 µM | P49327;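 active means compounds whose normalised, plate-corrected inhibition of enzyme fluorescence in the single-dose primary screen is 50% or more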
Calb FLC = affects C. albicans growth with fluconazole. C. albicans CaCi-2 (fluconazole-resistant clinical isolate) + fluconazole, Alamar Blue growth, 48 h. growth inhibition, % (concentration not given with the values). 300,000 tested, 0.57% active;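 active means growth inhibition above about 58% in most replicates, limit read from the data, passing the limit was not always enough; inconclusive means exactly half the replicates above a set limit; inactive means most replicates below a set limit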;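 further: all wells also contain fluconazole at 8 µg/ml as a sub-toxic cotreatment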
NadD inh = inhibitors of Staphylococcus aureus NadD. purified NadD enzyme, colorimetric absorbance read-out. inhibition, % at 20 µM. 360,000 tested, 0.78% active. AID 602399; in the data active means inhibition above about 26%
ATG4B inhibitor = ATG4B (human) cysteine protease inhibition | Q9Y4P1 | ATG4B cleavage of LC3-PLA2, NBD-HPC fluorescence, 1 h | inhibition, % at 8.33 µM | 340,000 tested, 0.51% active | AID 504462; in the data active means inhibition above about 40%
Target sequence (Q9Y4P1 whole entry, looked up): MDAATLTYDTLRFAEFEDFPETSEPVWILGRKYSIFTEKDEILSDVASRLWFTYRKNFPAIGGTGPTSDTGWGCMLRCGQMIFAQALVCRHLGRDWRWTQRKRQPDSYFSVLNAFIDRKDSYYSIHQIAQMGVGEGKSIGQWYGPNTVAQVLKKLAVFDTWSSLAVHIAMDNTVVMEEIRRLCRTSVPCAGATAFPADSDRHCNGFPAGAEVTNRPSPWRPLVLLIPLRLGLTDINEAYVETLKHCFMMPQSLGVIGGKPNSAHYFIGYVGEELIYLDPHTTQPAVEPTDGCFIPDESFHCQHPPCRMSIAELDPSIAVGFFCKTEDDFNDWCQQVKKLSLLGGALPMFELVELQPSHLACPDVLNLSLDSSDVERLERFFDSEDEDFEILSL
Mot1-301 SUMO = inhibitors of SUMOylation pathway: yeast Mot1-301 growth rescue; growth rescue, % at 18.8 µM; AID 2716; S. cerevisiae Mot1-301 growth rescue, ATP luminescence, 38.5C; percent above DMSO median, 100 means doubled; 320,000 tested, 1% active;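 active means every valid replicate shows activation above 250% relative to neutral control wells; inactive means the rest, any valid replicate at or below 250%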
Yeast Mot1 SUMO = inhibits SUMO pathway, affecting Mot1-301 yeast growth | shares compounds with Mot1-301 SUMO | S. cerevisiae Mot1-301 galactose growth, ATP luminescence, 24 h; -100 = growth of slx-deleted rescue strain | growth activity, percent, % at 42 µM | 2,300 tested, under 10 active | AID 493004;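 active means Signal drops as the depositor expects, and the fitted half-maximal dose is no more than ten times the top valid tested dose; inconclusive means Poor fit, or a flat curve whose signal drops by 30% to 70%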;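 further: more negative values mean stronger growth rescue toward the control strain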
A number is an active result; - = inactive; ? = inconclusive; . = not tested or not shown; + = active, no number. Hits are enriched below; roughly 3.1% of the tested compounds scored in any of these assays.

SMILES	FAS-TE inh	Calb FLC	NadD inh	ATG4B inhibitor	Mot1-301 SUMO	Yeast Mot1 SUMO
CCC(NC(=O)c1ccccc1NC(=O)c1ccco1)C(=O)NC1CCCCC1 (configuration not stated)	-	-	-	-	381.0	-
COc1cccc(NC(=O)CN2CCN(c3ccccc3F)CC2)c1	-	-	-	-	600	-
COc1cccc(C(NC(C)=O)c2nc(-c3cccc(F)c3)cs2)c1 (configuration not stated)	-	.	-	.	.	.
COc1ccc(S(=O)(=O)/N=C2\C=C(Nc3ccc(O)cc3)C(=O)c3ccccc32)cc1	-	-	-	-	-	.
Cc1ccc(-c2nc(-c3cccnc3)sc2CC(=O)O)cc1	-	-	-	-	885.0	-
Cc1cc(C(=O)NN)n[nH]1	-	-	-	-	589.9	-
CCc1nnc(NC(=O)CSc2nc3c(cc2C#N)CCCC3)s1	-	-	-	-	736	-
COc1ccccc1NC(=O)NC1CCS(=O)(=O)C1 (configuration not stated)	-	-	-	-	-	.
Cc1ccc(/C=N/NC(=O)CSc2nc3ccccc3c(=O)n2-c2ccccc2)s1	-	-	-	-	-	.
Cc1ccccc1OCC(=O)Nc1ccccc1N1CCCCC1	-	-	-	-	-	.
Cc1cc(C)cc(OC(=O)CS(=O)c2ccc(C(F)(F)F)cc2[N+](=O)[O-])c1 (configuration not stated)	-	-	-	-	511.2	-
Cc1cccc(N2C(=O)/C(=C/c3cccnc3)SC2=S)c1	-	-	-	-	938.5	-
CCOC(=O)c1ccc(NC(=O)CC2Sc3ncnn3C2=O)cc1 (configuration not stated)	-	-	-	-	673.7	-
CC(=O)Nc1ccc(S(=O)(=O)N(C)CC(=O)Nc2ccc(Br)cc2F)cc1	-	-	-	-	513.0	-
CCN1CCCC1CN(Cc1cc2ccc(C)cc2[nH]c1=O)C(=S)Nc1ccc(OC)cc1OC (configuration not stated)	-	-	-	-	561.8	-
O=C(Nc1ccccc1-c1ccccc1)C1CCCCC1	-	-	-	-	-	.
O=C(NCc1ccccc1)C1c2ccccc2OCC(=O)N1CC(F)(F)F (configuration not stated)	-	.	-	.	.	.
Cc1cc(S(=O)(=O)Nc2ccc(C(=O)NCc3ccncc3)cc2)ccc1F	-	-	-	-	-	.
CNS(=O)(=O)c1cccc(C(=O)OCc2cc(=O)oc3c(C)c(O)ccc23)c1	-	-	-	-	-	.
O=C(COC(=O)CC1CCCC1)Nc1ccccc1[N+](=O)[O-]	-	.	-	-	-	.
CC/C(=N\Nc1ccc([N+](=O)[O-])cc1)c1ccccc1	-	-	-	-	415	-
O=C(COC(=O)COc1ccccc1)Nc1ncc([N+](=O)[O-])s1	-	.	-	-	-	.
Cc1ccc(S(=O)(=O)N(C)C)cc1NC(=O)COC(=O)c1ccc2c(c1)OCO2	-	-	-	-	-	.
CCN(CC)c1ccc2c(C)c(CN3CCOCC3)c(=O)oc2c1	-	-	-	-	+	-
Cc1ccc(N(CC(=O)Nc2cccc(C)c2)S(=O)(=O)c2cccc3nonc23)cc1	-	-	-	-	616	-
SMILES	FAS-TE inh	Calb FLC	NadD inh	ATG4B inhibitor	Mot1-301 SUMO	Yeast Mot1 SUMO
O=C(NC(=S)NNC(=O)c1ccccc1O)c1cccc([N+](=O)[O-])c1	-	-	-	-	368.2	-
N#Cc1c(NC(=O)c2ccc([N+](=O)[O-])o2)sc2c1CCC2	-	-	-	-	466.4	-
CCC1CN(S(=O)(=O)c2cc(-c3cc(C)no3)ccc2OC)c2cc(C)ccc2O1 (configuration not stated)	-	-	-	-	-	.
O=C(CN1CCN(c2ccccc2F)CC1)Nc1nnc(C(F)(F)F)s1	-	86	-	-	+	-
CC1(C(=O)Nc2cccc(-n3cnnn3)c2)Cc2ccccc2C(=O)O1 (configuration not stated)	-	.	-	-	408	-
Cc1[nH]c2ccc(C(=O)N3CCN(c4ccccn4)CC3)cc2c1C	-	-	-	-	-	.
COc1ccc(NC2=C(C)C(=O)CC2)cc1	-	-	-	-	594	-
CCOC(=O)c1ccc(NC(=O)NCc2ccncc2)cc1	-	-	-	-	507.3	-
C=CCNC(=O)c1cc(-c2cccnc2)nc2ccccc12	-	-	-	-	441	-
Cc1ccccc1CSCC(=O)Nc1c(C)n(C)n(-c2ccccc2)c1=O	-	-	-	-	.	.
Cc1ccsc1C(=O)Nc1cccc(-n2cnnn2)c1	-	-	-	-	-	.
Nc1ccc2nc(-c3ccc(Cl)cc3)[nH]c2c1	-	-	-	-	-	.
Cc1ccc(N=C2N=C(N)c3ccccc32)cc1C	-	-	-	-	-	.
CCCc1ccc2oc(C(=O)N3CCN(C4CCS(=O)(=O)C4)CC3)c(C)c2c1 (configuration not stated)	-	-	-	-	-	.
O=C(c1ccco1)N1CCN(C(=O)c2ccc(-c3cccc(C(F)(F)F)c3)o2)CC1	-	-	-	-	-	.
c1ccc2cc(C3CCCCC3)ncc2c1	-	.	-	-	737.9	-
Cc1ccnc(S(=O)(=O)Cc2ccc([N+](=O)[O-])cc2)n1	-	-	-	-	-	.
CCN(CC(=O)N1CCCCCC1)S(=O)(=O)c1ccc(Cl)cc1	-	-	-	-	+	-
Cc1cc(C)cc(N2C(=O)CC(Sc3ncn[nH]3)C2=O)c1 (configuration not stated)	-	-	-	-	452	-
CCCCCN1CC(=O)N2C(C)c3[nH]c4ccccc4c3C[C@H]2C1=O (some centres not stated)	-	-	-	-	-	.
Fc1ccccc1CNc1ccc(Cl)cc1	-	-	-	-	-	.
Cn1c(NCc2ccco2)nc2c1c(=O)n(Cc1ccc(Br)cc1)c(=O)n2C	-	-	-	-	-	.
Cc1ccc(OCC(=O)NN2C(=O)c3ccccc3C2=O)c(C)c1	-	-	-	-	436	-
CCOc1ncccc1C(=O)OCC(=O)N(CC)c1ccccc1	-	-	-	-	439	-
COc1ccc(S(=O)(=O)Nc2ccccc2C(=O)NCc2ccco2)cc1	-	-	-	-	-	.
SMILES	FAS-TE inh	Calb FLC	NadD inh	ATG4B inhibitor	Mot1-301 SUMO	Yeast Mot1 SUMO
CC(=O)Nc1ccc(/C(C)=N/NC(=O)c2ccncc2)cc1	-	-	-	-	+	-
O=C(O)CC(NC(=O)c1ccc2c(c1)OCO2)c1cccc([N+](=O)[O-])c1 (configuration not stated)	-	-	-	-	+	-
CCc1cc(C(=O)N2CCN(S(=O)(=O)c3ccccc3F)CC2)sc1C	-	.	-	-	-	.
COc1ccc(S(=O)(=O)N2CCN(c3ccc(F)cc3)CC2)cc1C(=O)N1CCOCC1	-	-	-	-	432	-
COc1ccc(N(C(=O)c2ccncc2)S(=O)(=O)c2ccc(OC)c(OC)c2)cc1	-	-	-	-	-	.
O=C(NCC(=O)N1CCCC1)NN=Cc1ccccc1O	-	.	-	.	.	.
O=C1NN=C2CCCCCCCCCCC12 (configuration not stated)	-	.	-	.	.	.
O=C(c1ccccc1)c1cccs1	-	-	-	-	-	.

Screening data as filed in PubChem BioAssay.
